Laboratory results from PubChem BioAssay (EPA / NIEHS).
Inconclusive results are not listed. The source made the active and inactive calls. How the source made its calls, unless noted: active means hit-call score of the fitted dose curve at least 0.9, where 1 is the maximum; inconclusive means response in the unintended direction; inactive means score below 0.9.

System: Thyroperoxidase (TPO), gene 54314
Test: CCTE_Simmons_AUR_rTPO: CCTE's Amplex UltraRed Assay for Thyroperoxidase (TPO) Inhibition, Simmons Lab (AID 2283662);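 further: potency for loss of signal meaning inhibition of peroxidase activity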
In short: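 Cell-free peroxidase activity assay using rat thyroid gland microsomes with excess H2O2 (300 uM) and 25 uM Amplex UltraRed. Compounds tested from 5 nM to 87.5 uM; fluorescence measured after 30 min at 37C, analysed relative to DMSO baseline.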

SMILES | AC50
CC(C)c1ccc(O)cc1 | 2.24 µM (active)
CC(C)(c1cc(Cl)c(O)c(Cl)c1)c1cc(Cl)c(O)c(Cl)c1 | 19.8 µM (active)
CC(C)(O)C#N | 36.7 µM (active)
S=c1[nH]c2ccccc2[nH]1 | 0.0688 µM (active)
c1ccc(P(c2ccccc2)c2ccccc2)cc1 | 40.2 µM (active)

System: not listed separately
Test: CCTE_Simmons_CellTiterGLO_HEK293T: Viability Assessment in CCTE's Assays for Thyroperoxidase (TPO) Inhibition, Simmons Lab (AID 2283665);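 on AC50: cells exposed to compound for 24 h before readout; actives reduce ATP signal below DMSO vehicle meaning cytotoxicity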
In short: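 HEK293T cells in DMEM with 1% FBS, dosed 24 h at 37C with 8 concentrations, 5 nM–87.5 uM final, 0.5% DMSO. ATP measured by CellTiter Glo luminescence; loss of signal vs DMSO, three biological replicates.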

SMILES | outcome | AC50
CC(C)c1ccc(O)cc1 | inactive | –
CC(C)(c1cc(Cl)c(O)c(Cl)c1)c1cc(Cl)c(O)c(Cl)c1 | – | 90.8 µM (active)
CC(C)(O)C#N | inactive | –
S=c1[nH]c2ccccc2[nH]1 | inactive | –

Read-out: not listed separately
Test: CEETOX_H295R_MTT_cell_viability: Viability Assessment in the CeeTox HT-H295R MTT Assay (AID 2283718; active means hit-call score of the fitted dose curve at least 0.9, where 1 is the maximum; inactive means score below 0.9;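 on AC50: curve fitted both ways so AC50 may mark viability loss or gain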)
In short: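 Human H295R adrenal cells, prestimulated 48 h with 10 uM forskolin, were exposed 48 h to chemicals in 0.1% DMSO. Viability was measured in the same wells by MTT (0.5 mg/ml, 4 h, 37 C), absorbance 570/650 nm, as percent of controls.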

SMILES | AC50 | outcome
CC(Cc1ccc(C(C)(C)C)cc1)CN1C[C@@H](C)O[C@@H](C)C1 (stereo partly drawn) | 65.8 µM (active) | –
O=CNC(N1CCN(C(NC=O)C(Cl)(Cl)Cl)CC1)C(Cl)(Cl)Cl (stereo not drawn) | – | inactive
c1ccc(Nc2ccc3ccccc3c2)cc1 | – | inactive
Cc1ccc(OP(=O)(Oc2ccc(C)cc2)Oc2ccc(C)cc2)cc1 (tested in a mixture with another compound) | – | inactive

Biological target: Luciferin 4-monooxygenase (Photinus pyralis) (UniProt P08659)
Test: CCTE_Simmons_QuantiLum_inhib_2: CCTE's Firefly Luciferase Inhibition Assay, Simmons Lab (AID 2283767);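 on AC50: potency for inhibitors that lower luciferase luminescence relative to DMSO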
In short: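 Cell-free recombinant firefly luciferase (5 ng/well) in 200mM potassium phosphate with 1 mg/ml BSA, 30 min at 37C with 8 concentrations from 5 nM to 87.5 uM [final], 0.5% DMSO. Luminescence read after D-luciferin (150uM)/dATP (147uM) reagent injection, pH 7.8; triplicates.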

Sequence of Luciferin 4-monooxygenase (Photinus pyralis) (P08659 whole entry, looked up): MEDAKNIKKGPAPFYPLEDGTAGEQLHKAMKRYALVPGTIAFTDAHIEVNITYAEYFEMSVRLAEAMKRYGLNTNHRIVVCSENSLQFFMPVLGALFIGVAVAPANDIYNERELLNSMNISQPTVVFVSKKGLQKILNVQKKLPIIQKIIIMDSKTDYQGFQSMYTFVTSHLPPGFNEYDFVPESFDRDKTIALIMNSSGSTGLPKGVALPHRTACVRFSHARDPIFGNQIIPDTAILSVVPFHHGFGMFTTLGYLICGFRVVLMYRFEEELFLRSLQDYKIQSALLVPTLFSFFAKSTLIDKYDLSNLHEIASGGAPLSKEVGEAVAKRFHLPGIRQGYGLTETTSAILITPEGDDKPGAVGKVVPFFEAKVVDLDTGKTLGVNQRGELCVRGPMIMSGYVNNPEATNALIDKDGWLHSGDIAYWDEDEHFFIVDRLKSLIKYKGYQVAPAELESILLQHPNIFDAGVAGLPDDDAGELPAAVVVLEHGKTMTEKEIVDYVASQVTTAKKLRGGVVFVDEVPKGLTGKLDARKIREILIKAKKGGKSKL

SMILES | outcome | AC50
CC(C)c1ccc(O)cc1 | inactive | –
CC(C)(c1cc(Cl)c(O)c(Cl)c1)c1cc(Cl)c(O)c(Cl)c1 | inactive | –
CC(C)(O)C#N | inactive | –
S=c1[nH]c2ccccc2[nH]1 | – | 2.02 µM (active)
c1ccc(P(c2ccccc2)c2ccccc2)cc1 | inactive | –

System: not listed separately
Test: ACEA_AR_agonist_AUC_viability: ACEA Biosciences xCELLigence Real-Time Cell Analysis on Androgen Receptor Agonism for Viability (AID 2283775)
In short: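 Real-time impedance tracking of 22Rv1 growth, readings every 5 min for 5 h then hourly; area-under-curve viability endpoint at 80 hours, relative to DMSO. Compounds at eight concentrations, 1:4 steps, top 100 uM, n = 2.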

SMILES | outcome
CC(C)c1ccc(O)cc1 | inactive
CC(C)(c1cc(Cl)c(O)c(Cl)c1)c1cc(Cl)c(O)c(Cl)c1 | inactive
O=C(NCNC(=O)NC1C(=O)NC(=O)N1CO)NC1C(=O)NC(=O)N1CO (stereo not drawn) | inactive
C=CCN(CC=C)C(=O)C(Cl)Cl | inactive
CC(Cc1ccc(C(C)(C)C)cc1)CN1C[C@@H](C)O[C@@H](C)C1 (stereo partly drawn) | inactive
O=CNC(N1CCN(C(NC=O)C(Cl)(Cl)Cl)CC1)C(Cl)(Cl)Cl (stereo not drawn) | inactive
CC(C)(O)C#N | inactive
CC(C)C#N | inactive
O=C1Nc2ccc(Cl)cc2C(c2ccccc2)=NC1O (stereo not drawn) | inactive

System: not listed separately
Test: ACEA_AR_antagonist_AUC_viability: ACEA Biosciences xCELLigence Real-Time Cell Analysis on Androgen Receptor Antagonism for Viability (AID 2283776);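 further: 22Rv1 human prostate cancer cells growing on impedance electrode plates; hits lower the growth signal relative to DMSO meaning cytotoxicity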
In short: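 22Rv1 prostate cells, continuous dosing up to 100 uM final (0.5% DMSO max), duplicate plates. Growth measured by impedance; AUC at 80 h, loss of signal vs DMSO.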

SMILES | outcome
N#CCCCCC#N | inactive
CC(C)c1ccc(O)cc1 | inactive
CC(C)(c1cc(Cl)c(O)c(Cl)c1)c1cc(Cl)c(O)c(Cl)c1 | inactive
O=C(NCNC(=O)NC1C(=O)NC(=O)N1CO)NC1C(=O)NC(=O)N1CO (stereo not drawn) | inactive
CCC1CCC(=O)O1 (stereo not drawn) | inactive
CC[N+](=O)[O-] | inactive
CC(Cc1ccc(C(C)(C)C)cc1)CN1C[C@@H](C)O[C@@H](C)C1 (stereo partly drawn) | inactive
O=CNC(N1CCN(C(NC=O)C(Cl)(Cl)Cl)CC1)C(Cl)(Cl)Cl (stereo not drawn) | inactive
CC(C)(O)C#N | inactive
CC(C)C#N | inactive
c1ccc(P(c2ccccc2)c2ccccc2)cc1 | inactive
O=C1Nc2ccc(Cl)cc2C(c2ccccc2)=NC1O (stereo not drawn) | inactive

System: not listed separately
Test: ACEA_ER_AUC_viability: ACEA Biosciences xCELLigence Real-Time Cell Analysis on Estrogen Receptor Agonism for Viability (AID 2283782);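 further: continuous compound exposure with impedance area under curve over 80 h; hit means loss of impedance signal meaning reduced cell growth or viability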
In short: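 T47D cells preconditioned in phenol red-free RPMI with charcoal-stripped FBS, then dosed with 8-point 1:4 series from 100 uM (up to 0.5% DMSO). Impedance monitored up to ~80 h; area-under-curve loss versus DMSO taken as viability.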

SMILES | AC50 | outcome
O=C1C(Cl)=C(Cl)C(=O)C(Cl)=C1Cl | 81.6 µM (active) | –
CC(C)(c1cc(Cl)c(O)c(Cl)c1)c1cc(Cl)c(O)c(Cl)c1 | 90.8 µM (active) | –
O=C(NCNC(=O)NC1C(=O)NC(=O)N1CO)NC1C(=O)NC(=O)N1CO (stereo not drawn) | 9.92 µM (active) | –
C=COCCCl | – | inactive
O=CNC(N1CCN(C(NC=O)C(Cl)(Cl)Cl)CC1)C(Cl)(Cl)Cl (stereo not drawn) | – | inactive
CC(C)(O)C#N | – | inactive
c1ccc(Nc2ccc3ccccc3c2)cc1 | 87.1 µM (active) | –
CC=Cc1ccc2c(c1)OCO2 | – | inactive
ClC1=C(Cl)[C@]2(Cl)[C@@H]3[C@@H](Cl)[C@H](Cl)C[C@@H]3[C@@]1(Cl)C2(Cl)Cl | – | inactive
O=S(=O)(c1ccccc1)c1ccccc1 | – | inactive
c1ccc(P(c2ccccc2)c2ccccc2)cc1 | 82.9 µM (active) | –
N#Cc1cccc(C#N)c1 | – | inactive

System: not listed separately
Test: CPHEA_Stoker_NIS_Cytotoxicity: Cytotoxicity Assessment for CPHEA's Radioactive Iodide Uptake (RAIU) Assay for Sodium/Iodide Symporter (NIS) Inhibition, Stoker and Laws Labs (AID 2283897);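 on AC50: active means loss of ATP signal versus DMSO meaning cytotoxicity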
In short: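 ATP luminescence (Cell Titer Glo) measured viability, with loss of signal normalized to DMSO controls. Cells: hNIS-HEK293T-EPA, seeded 40 hours prior. Dosing: 0.001–100uM, 2 hours, room temperature, uptake buffer pH 7.4.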

SMILES | AC50 | outcome
CC(C)(c1cc(Cl)c(O)c(Cl)c1)c1cc(Cl)c(O)c(Cl)c1 | 81.3 µM (active) | –
CC(Cc1ccc(C(C)(C)C)cc1)CN1C[C@@H](C)O[C@@H](C)C1 (stereo partly drawn) | – | inactive
O=CNC(N1CCN(C(NC=O)C(Cl)(Cl)Cl)CC1)C(Cl)(Cl)Cl (stereo not drawn) | – | inactive
Cc1ccc(OP(=O)(Oc2ccc(C)cc2)Oc2ccc(C)cc2)cc1 (tested in a mixture with another compound) | – | inactive
O=C1Nc2ccc(Cl)cc2C(c2ccccc2)=NC1O (stereo not drawn) | – | inactive

Biological target: Nucleoli Translocation, AR (gene 367) (UniProt P10275)
Test: UPITT_HCI_U2OS_AR_TIF2_Nucleoli_Antagonist: University of Pittsburgh U2OS Androgen Receptor-Transcriptional Intermediary Factor 2 (AR-TIF2) Antagonism High Content Imaging Assay for Nucleoli Translocation (AID 2283997)
In short: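 U2OS cells co-expressing red-fluorescent-tagged human AR and green-fluorescent-tagged TIF2, imaged by high-content microscopy for nucleolar red fluorescence. Antagonist mode against DHT; primary screen at 20 uM final (0.2% DMSO).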

Sequence of Nucleoli Translocation, AR (gene 367) (P10275 whole entry, looked up): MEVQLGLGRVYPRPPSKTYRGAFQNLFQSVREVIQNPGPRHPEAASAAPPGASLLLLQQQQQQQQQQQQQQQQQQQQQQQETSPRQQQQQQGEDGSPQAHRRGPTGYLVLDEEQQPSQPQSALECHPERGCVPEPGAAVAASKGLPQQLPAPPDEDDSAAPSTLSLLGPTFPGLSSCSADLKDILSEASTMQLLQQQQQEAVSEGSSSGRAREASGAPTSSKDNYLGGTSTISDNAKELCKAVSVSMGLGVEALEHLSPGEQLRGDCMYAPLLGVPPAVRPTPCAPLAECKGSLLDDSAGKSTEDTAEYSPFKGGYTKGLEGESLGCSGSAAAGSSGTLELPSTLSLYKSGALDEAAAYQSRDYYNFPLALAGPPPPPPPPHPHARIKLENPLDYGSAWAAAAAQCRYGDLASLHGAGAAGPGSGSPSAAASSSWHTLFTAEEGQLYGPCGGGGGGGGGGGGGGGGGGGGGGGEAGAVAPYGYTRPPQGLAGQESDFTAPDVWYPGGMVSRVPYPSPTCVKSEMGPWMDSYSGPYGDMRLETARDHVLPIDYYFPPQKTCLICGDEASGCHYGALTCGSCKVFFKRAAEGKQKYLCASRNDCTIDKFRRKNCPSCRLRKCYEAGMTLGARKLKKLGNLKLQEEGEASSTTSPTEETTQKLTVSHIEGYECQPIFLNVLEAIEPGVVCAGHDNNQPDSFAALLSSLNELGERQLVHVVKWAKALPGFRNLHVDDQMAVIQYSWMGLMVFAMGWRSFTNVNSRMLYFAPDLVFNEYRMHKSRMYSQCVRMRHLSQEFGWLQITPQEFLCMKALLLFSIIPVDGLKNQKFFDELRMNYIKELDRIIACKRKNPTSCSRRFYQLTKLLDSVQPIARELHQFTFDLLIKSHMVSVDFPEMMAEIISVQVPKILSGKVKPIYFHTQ

SMILES | AC50 | outcome
O=C(NCNC(=O)NC1C(=O)NC(=O)N1CO)NC1C(=O)NC(=O)N1CO (stereo not drawn) | 50 µM (active) | –
C=COCCCl | – | inactive
O=CNC(N1CCN(C(NC=O)C(Cl)(Cl)Cl)CC1)C(Cl)(Cl)Cl (stereo not drawn) | – | inactive

Biological target: Nucleoli Translocation, AR (gene 367) (UniProt P10275)
Test: UPITT_HCI_U2OS_AR_TIF2_Nucleoli_Agonist: University of Pittsburgh U2OS Androgen Receptor-Transcriptional Intermediary Factor 2 (AR-TIF2) Agonism High Content Imaging Assay for Nucleoli Translocation (AID 2283998)
In short: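 Red-tagged human androgen receptor co-expressed with GFP-tagged TIF2 serves as the binding reporter. Primary testing used 20 uM final (0.2% DMSO); follow-up dose response covered 0.195 to 50 uM final (0.5% DMSO).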

SMILES | outcome
O=C(NCNC(=O)NC1C(=O)NC(=O)N1CO)NC1C(=O)NC(=O)N1CO (stereo not drawn) | inactive
C=COCCCl | inactive
O=CNC(N1CCN(C(NC=O)C(Cl)(Cl)Cl)CC1)C(Cl)(Cl)Cl (stereo not drawn) | inactive

Biological target: Ratio of Nucleoli Translocation and Cytoplasm, AR (gene 367) (UniProt P10275)
Test: UPITT_HCI_U2OS_AR_TIF2_Nucleoli_Cytoplasm_Ratio_Antagonist: University of Pittsburgh U2OS Androgen Receptor-Transcriptional Intermediary Factor 2 (AR-TIF2) Antagonism High Content Imaging Assay for Ratio of Nucleoli Translocation and Cytoplasm (AID 2283999);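 further: antagonists lower the DHT-driven ratio of nucleolar to cytoplasmic red signal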
In short: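 U2OS cells co-expressing RFP-tagged human AR and GFP-tagged TIF2, antagonist mode with DHT as baseline. Nucleolar-to-cytoplasmic red fluorescence ratio imaged by high-content microscopy; final compound 20 uM (0.2% DMSO) primary, 0.195–50 uM (0.5% DMSO) concentration-response.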

Sequence of Ratio of Nucleoli Translocation and Cytoplasm, AR (gene 367) (P10275 whole entry, looked up): as above

SMILES | AC50 | outcome
O=C(NCNC(=O)NC1C(=O)NC(=O)N1CO)NC1C(=O)NC(=O)N1CO (stereo not drawn) | 50 µM (active) | –
C=COCCCl | – | inactive
O=CNC(N1CCN(C(NC=O)C(Cl)(Cl)Cl)CC1)C(Cl)(Cl)Cl (stereo not drawn) | – | inactive

Biological target: Ratio of Nucleoli Translocation and Cytoplasm, AR (gene 367) (UniProt P10275)
Test: UPITT_HCI_U2OS_AR_TIF2_Nucleoli_Cytoplasm_Ratio_Agonist: University of Pittsburgh U2OS Androgen Receptor-Transcriptional Intermediary Factor 2 (AR-TIF2) Agonism High Content Imaging Assay for Ratio of Nucleoli Translocation and Cytoplasm (AID 2284000);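 further: hits raise the red nucleolar to cytoplasm ratio above vehicle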
In short: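 U2OS cells expressing RFP-tagged human AR and GFP-tagged TIF2; high-content imaging ratio of nucleolar to cytoplasmic red fluorescence, fitted as gain of signal vs DMSO. Single point at 20 uM final (0.2% DMSO); concentration-response 0.195-50 uM final (0.5% DMSO).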

SMILES | outcome
O=C(NCNC(=O)NC1C(=O)NC(=O)N1CO)NC1C(=O)NC(=O)N1CO (stereo not drawn) | inactive
C=COCCCl | inactive
O=CNC(N1CCN(C(NC=O)C(Cl)(Cl)Cl)CC1)C(Cl)(Cl)Cl (stereo not drawn) | inactive
